Data on 26 molecules can be found in PubChem BioAssay (NCI).

About 83,000 compounds went through this panel and 20% of them were active in at least one assay; those are over-represented in the sample as a whole.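 Testing used 96-well plates and a 48-hour single-concentration exposure. Example: -40 means 40% of the starting cells died.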 Values without a mark were called inactive. Active and inactive are the calls of the source. The calls were made as follows: active = growth percent below 10; inactive = the rest.

What all share (test): NCI-60 one-dose screen, 48 h (100 = growth as untreated, 0 = no growth, -100 = all killed)
Settings in all cases: 10 µM unless noted

For test [1], the system named is SK-MEL-2 melanoma.
Test [2] has as its system EKVX NSCLC.
Test [3] relates to SN12C renal.
Test [4] concerns UO-31 renal.
Test [5] deals with TK-10 renal.
For test [6], the system named is ACHN renal.
Test [7] relates to CAKI-1 renal.
Test [8] relates to A498 renal.
The test system of test [9] is CCRF-CEM leukemia.
The subject of test [10] is MOLT-4 leukemia.

As for `O=C(C[C@]1(O)C(=O)Nc2ccccc21)c1cccc(C(F)(F)F)c1`, the growth in [1] is 91.2%; in test [2], 99.5%; in test [3], 80%; in [4] it was 58.1%; in [5], 138%; in [6] it was 88.2%. Also, the growth in [7] is 81.7%; in test [8], 99.8%; in [9] it was 97%; in [10] it was 96%.

`COc1ccc(C(=O)/C=C/c2c(C(F)(F)F)nc3ccccn23)cc1OC`: the growth in test [1] was 31.3%; in test [2], 8.13% (active); in [3], 16.1%; in [4] it was 25.9%; in [5], 29.9%; in [6], -41.1% (active). Further, the growth was -5.18% (active) in [7], 65.8% in test [8], 14.9% in [9] and 7.14% (active) in test [10].

As to `CCCCNC(=O)Oc1ccc(/C(=C(/C)Cc2ccc(OC)cc2)c2ccc(OCCN3CCCC3)cc2)cc1`, the growth was 85.2% in [1]; 67.6% in test [2]; 72.6% in test [3]; 53.5% in test [4]; 81.2% in test [5]; 91.9% in test [6]. The growth in test [7] is 70.5%; in [8] it was 59.6%; in test [9], 46%; in test [10], 34.4%.

Turning to `Nc1[nH]n2cc(-c3ccccc3)nc2c1N=Nc1ccc(S(N)(=O)=O)cc1`, the growth in test [1] is 31.6%; in [2], 54.6%; in test [3] it was 20.1%; in test [4], 19.5%; in test [5] it was 48.4%; in test [6] it was 8.58% (active). The growth in test [7] was 3.86% (active); in test [8], 8.19% (active); in [9] it was 19.7%; in test [10], 13.9%.

Take `Oc1ccc(Cl)cc1/C=N\NC(=S)N/N=C/c1cc(Cl)ccc1O`: the growth in test [1] was 26.2%; in test [2], 50.3%; in [3] it was 45.9%; in [4] it was 16.1%; in [5], 31%; in test [6] it was 15.3%. Besides, the growth was -7.22% (active) in test [7], 37.5% in test [8], 8.57% (active) in test [9] and 11.8% in [10].

Turning to `CCOC(=O)c1cc2c(n1Cc1cc(OC)c(OC)c(OC)c1)-c1nc(N)sc1CCC2`, the growth in test [1] was 32.6%; in [2], 65.6%; in test [3], 88.5%; in test [4] it was 57%; in test [5], 74.4%; in test [6] it was 77.2%. The growth was 55.9% in test [7], 7.34% (active) in [8], 41.1% in [9] and 66.7% in test [10].

`Cc1ccc(-c2nc(N3CCCNCC3)c3oc(-c4ccccc4)nc3n2)cc1`: the growth was -67.2% (active) in [1]; 38.2% in test [2]; -85.1% (active) in [3]; -99% (active) in test [4]; -95.9% (active) in test [5]; -98.8% (active) in test [6]. In addition, the growth in test [7] was -71% (active); in [8], 93.4%; in test [9] it was -71% (active); in test [10], -73.2% (active).

With `CCCC/C(CC)=N\NS(=O)(=O)c1ccc([N+](=O)[O-])cc1`, the growth in [1] is 94.6%; in test [2], 102%; in test [3], 102%; in test [4] it was 83.3%; in [5], 93.4%; in test [6], 104%. The growth was 96.9% in test [7], 96.3% in test [8], 87.1% in [9] and 101% in test [10].

For the molecule `C1CN(SSN2CCOCC2)CCO1`, the growth was 63.1% [100 µM] in [1]; 13.1% [100 µM] in test [2]; -74.7% [100 µM] (active) in [3]; -37.5% [100 µM] (active) in [4]; -72.8% [100 µM] (active) in test [5]; -70.1% [100 µM] (active) in [6]. Besides, the growth in test [7] is -48.4% [100 µM] (active); in [8] it was 75.8% [100 µM]; in test [9], 11.8% [100 µM]; in test [10], 50.4% [100 µM].

Turning to `CN1CCc2nc3sc(C(N)=O)c(N)c3c(-c3cccs3)c2C1`, the growth was 27.3% in test [1]; 47.7% in test [2]; 29.1% in test [3]; 4.13% (active) in test [4]; 43% in test [5]; 8.41% (active) in [6]. Besides, the growth in test [7] was 38.8%; in test [8] it was -1.55% (active); in test [9], 19.3%; in test [10] it was 62.1%.

Consider `CCC(=O)Oc1ccc(-c2ccccc2)cc1Br`, for which the growth is 110% in test [1]; 102% in test [2]; 104% in test [3]; 102% in test [4]; 101% in test [5]; 113% in test [6]. Also, the growth in test [7] was 98.7%; in [8], 63.5%; in test [9], 102%; in [10] it was 111%.

Regarding `CN(C)c1ccc(-c2c(C#N)c(N)nn2C(=O)c2ccc(NC(=O)c3ccccn3)cc2)cc1`, the growth in [1] is 105%; in test [2] it was 91.6%; in test [3], 101%; in [4], 80.7%; in [5], 110%; in test [6], 87.2%. In addition, the growth in test [7] was 77.3%; in [8], 96.6%; in [9], 51.5%; in test [10] it was 99.5%.

For the molecule `N#Cc1c(-c2ccccc2)cc(-c2ccccc2)n(CCCC(=O)Nc2ccccc2N)c1=O`, the growth in [1] is 46.4%; in test [2], 79.1%; in [3], 70.5%; in test [4], 49.1%; in test [5] it was 104%; in test [6], 63.8%. Besides, the growth is 38.2% in test [7], -5.55% (active) in [8], 56.3% in test [9] and 47.4% in test [10].

Consider `CCc1ccccc1-n1c(-c2ccc(OC)cc2)cc(-c2ccc(OC)cc2)c(C#N)c1=O`, for which the growth in test [1] was 90.2%; in test [2] it was 94.1%; in test [3] it was 89.8%; in [4], 88.3%; in [5], 97.2%; in [6], 61.6%. Also, the growth is 77.9% in test [7], 69.5% in [8], 127% in test [9] and 133% in test [10].

For the molecule `Cc1nc2sc(C(=O)Nc3cccc(Br)c3)c(N)c2cc1C(O)c1ccccc1` (stereo not given), the growth in test [1] was 47.2%; in test [2], 48.5%; in test [3], 22.4%; in test [4] it was 48.4%; in [5], 58%; in test [6], 33.2%. In addition, the growth in test [7] was 46.4%; in test [8], 5.68% (active); in test [9], 15.7%; in test [10] it was 17.1%.

As to `COc1ccc(-c2noc(C(=O)O)c2-c2cc(OC)c(OC)c(OC)c2)cc1`, the growth in [1] is 13.8%; in test [2], 44.1%; in [3] it was 38.4%; in [4] it was 38.8%; in [5] it was 46.4%; in [6], 34.7%. Further, the growth was 22.6% in test [7], 31.6% in [8], 7.85% (active) in [9] and 25.7% in test [10].

Consider `Fc1cnccc1C1CC(c2ccc(N3CCNCC3)cc2)=NN1` (stereo not given), for which the growth in test [1] is 92.7%; in test [2], 91%; in [3], 89.6%; in [4], 77.2%; in test [5] it was 123%; in test [6], 99.9%. Also, the growth in [7] was 80.6%; in test [8] it was 97.2%; in test [9], 80.8%; in [10], 74.2%.

Take `COC(=O)[C@]12CCC(C)(C)C[C@H]1[C@H]1/C(=N/OCCc3nn[nH]n3)C[C@@H]3[C@@]4(C)CC[C@H](OC(C)=O)C(C)(C)[C@@H]4CC[C@@]3(C)[C@]1(C)CC2`: the growth in [1] was 58.8%; in test [2], 35.6%; in test [3], 39%; in test [4], 15.5%; in test [5] it was 55.6%; in test [6], 32.8%. The growth in [7] is 39.8%; in [8], -19% (active); in [9], 33.5%; in test [10] it was 27.6%.

`N#CSc1c[nH]c2cccc(/C=C/C(=O)/C=C(/C=C/c3cccc4[nH]cc(SC#N)c34)OB(F)F)c12`: the growth in test [1] is -65% (active); in test [2] it was -10.4% (active); in test [3] it was -21.8% (active); in test [4], -76% (active); in [5], -51.7% (active); in test [6] it was -48.9% (active). Moreover, the growth in test [7] was -12.5% (active); in test [8], 28.2%; in test [9], -10.9% (active); in [10], -14.4% (active).

As for `O=C(NCCCl)Nc1ncccc1OCc1ccccc1`, the growth was 101% in test [1]; 98.9% in test [2]; 97% in test [3]; 94.9% in test [4]; 88.9% in test [5]; 110% in test [6]. Besides, the growth is 97.9% in test [7], 90% in [8], 106% in test [9] and 95.3% in test [10].

On to `CCC(C(=O)[C@@H](C)[C@@H](O)[C@H](C)[C@@H]1O[C@@H]([C@@H](CC)C(=O)ONC(=O)c2ccccc2)CC[C@@H]1C)[C@H]1O[C@]2(C=CC(=O)[C@]3(CC[C@@](C)([C@H]4CC[C@](O)(CC)[C@H](C)O4)O3)O2)[C@H](C)C[C@@H]1C` (stereo not given in full), for which the growth was -4.05% (active) in test [1]; 33.5% in test [2]; -48.6% (active) in test [3]; -95.1% (active) in test [4]; 52.8% in test [5]; -47.3% (active) in [6]. In addition, the growth in test [7] is 16.5%; in test [8] it was 16.8%; in [9] it was -11.2% (active); in [10], -2.14% (active).

For `COc1cc(OC)c(/C=C/C(=O)c2c(OC)cccc2OC)c(OC)c1`, the growth in test [1] was -14.9% (active); in test [2], 42.9%; in test [3], 24.1%; in [4], 28.9%; in test [5], 33.5%; in test [6] it was 19.6%. For the same molecule, the growth in test [7] is 14.8%; in [8] it was 21.4%; in test [9], 16.2%; in [10], 18.6%.

Take `Cc1ccc(/C=C2\COc3ccc(O)cc3C2=O)cc1`: the growth is 117% in test [1]; 97.8% in test [2]; 79.9% in [3]; 58.9% in [4]; 102% in [5]; 94% in test [6]. For the same molecule, the growth in [7] is 80.8%; in [8], 109%; in test [9] it was 2.21% (active); in test [10], 40.6%.

For `Cc1c(-c2ccc(O)cc2)n(Cc2ccc(OCCN3CCCCCC3)cc2)c2ccc(O)cc12`, the growth in test [1] is 106%; in test [2], 75.2%; in [3] it was 81%; in test [4] it was 52.6%; in test [5], 78%; in [6], 91.9%. In addition, the growth is 50.6% in test [7], 53.7% in test [8], 57.5% in test [9] and 39.8% in [10].

For the molecule `O=C1c2ccc3c4c5ccc(c24)C(=O)N1CCCOCCCCOCCCNCc1ccc(cc1)CNCCCOCCCCOCCCN(C3=O)C5=O`, the growth was -35.8% (active) in test [1]; -63.1% (active) in test [2]; -82.9% (active) in [3]; 64.7% in [4]; 21.6% in test [5]; -65.7% (active) in test [6]. Further, the growth is -1.05% (active) in test [7], 93.7% in test [8], -0.763% (active) in test [9] and -12.3% (active) in [10].

Regarding `COc1cccc(CNc2ccc3ncnc(Nc4ccc(F)c(Cl)c4)c3c2)c1`, the growth was 94.9% in test [1]; 26% in test [2]; 52.8% in test [3]; 32.5% in test [4]; 29.8% in [5]; 26.2% in test [6]. Moreover, the growth in test [7] was 34.6%; in [8], 45.1%; in test [9] it was 75.1%; in test [10], 69.9%.
